This is an account of results in ChEMBL document CHEMBL4513135, “CO-ADD screening of IQOG CSIS (Spain) compounds”.

The Inhibition is the relative decrease from the control value, in per cent.

Experiment [1] concerns Klebsiella pneumoniae. The following applies: Concentration 32 ug.mL-1, ASSAY_TEST Inhibition of Bacterial Growth, detection method Absorption (OD600), MEDIA CAMHB, plate type 384well, NBS, CORNING #3640, time 18 hr.
In experiment [2] the test system is Candida albicans. Conditions: 32 ug/mL.
The subject of experiment [3] is Cryptococcus neoformans. Conditions: Concentration 32 ug.mL-1, ASSAY_TEST Inhibition of Fungal Growth, detection method Resazurin, Absorption (OD600-OD570), plate type 384well, NBS, CORNING #3640. In general terms: Resazurin is reduced to fluorescent resorufin, in cell work by metabolically active cells.

The structures appear in SMILES notation. Values joined by “and” are separate entries in the source; they are usually repeats but may differ in a detail not shown here. Identical values can stand only once. Entries with a potency or affinity are not part of this list.

With `COc1nc(NC(C)=O)c(C#N)c(-c2ccccc2)c1C#N`, the Inhibition in experiment [1] was 12.51%; in experiment [2], 2.3%; in experiment [3] it was -37.64%.

As to `COc1ccccc1C1C(C#N)=C(N)Oc2ccc3ccccc3c21` (centres undefined), the Inhibition in experiment [1] was 9.04%; in experiment [2], 2.24%; in experiment [3], -18.76%.

As for `C#CCN(Cc1ccccc1)c1nc(N)c(C#N)c(-c2ccccc2)c1C#N`, the Inhibition in experiment [1] is -5.74%; in experiment [2], 2.73%; in experiment [3] it was -25.11%.

For the compound `COc1ccc2c(c1)cc(C(=O)O)n2C`, the Inhibition in experiment [1] was 11.78%; in experiment [2] it was 31.1%; in experiment [3], -23.41%.

`C1CNCCNCCNCCNC1`: the Inhibition in experiment [1] is 5.58%; in experiment [2], 4.25%; in experiment [3], -3.46%.

For the compound `Cc1cnc2ccc(Cl)cn12`, the Inhibition turned out to be 22.77% in experiment [1], 0.97% in experiment [2] and 1.56% in experiment [3].

For `O=Cc1c[nH]c2ccccc12` [3-FORMYLINDOLE], the Inhibition is 22.42% in experiment [1], 1.76% in experiment [2] and -4.21% in experiment [3].

As to `C=C1CN(C)c2c(C#N)c(-c3ccccc3)c(C#N)c(=N)n21`, the results for the Inhibition in experiment [1], in experiment [2] and in experiment [3] were 8.43%, -0.24% and -51.34%, respectively.

On to `CNCc1cc2ccccc2n1C.Cl`, for which the results for the Inhibition in experiment [1], in experiment [2] and in experiment [3] were 8.53%, 1.26% and -5.12%, respectively.

For `Br.C#CCNCc1ccccc1`, the Inhibition in experiment [1] is 12.8%; in experiment [2], -0.33%; in experiment [3], -4.9%.

Take `CNC(=O)c1c(Cl)c2cc(OCc3ccccc3)ccc2n1C`: the values for the Inhibition in experiment [1], in experiment [2] and in experiment [3] were 13.13%, 4.9% and -46.6%, respectively.

`N#Cc1cc(C#N)c(NC2CCN(Cc3ccccc3)CC2)nc1N`: the Inhibition in experiment [1] (32 ug/mL) is 9.31% and 4.29%; in experiment [2] it was 1.61% and 2.76%; in experiment [3] (32 ug/mL), -42.03% and -48.76%.

For the compound `CCOC(=O)C1=C(C)OC(N)=C(C#N)C1c1ccco1` (centres undefined), the Inhibition in experiment [1] is 6.85%; in experiment [2], 1.71%; in experiment [3], -29.39%.

Regarding `COc1ccc2c(c1)cc(C(=O)Nc1ccccc1)n2C`, the Inhibition in experiment [1] is 8.32%; in experiment [2], 2.05%; in experiment [3], -38.47%.

In the case of `C#CCNc1ccc(Cl)nn1`, the Inhibition in experiment [1] is 15.08%; in experiment [2] it was 3.36%; in experiment [3], -43.23%.

As for `Cl.N#Cc1cc(C#N)c(N2CCCC2)nc1Cl`, the figures for the Inhibition in experiment [1], in experiment [2] and in experiment [3] were 14.18%, 3.61% and -52.24%, respectively.

Take `Cc1ccc(S(=O)(=O)N[C@H]2CC[C@H](O)CC2)cc1`: the Inhibition was 11.86% in experiment [1], 0.9% in experiment [2] and -40.23% in experiment [3].

Take `COc1nc(Cl)c(C#N)c(-c2ccccc2)c1C#N`: the results for the Inhibition in experiment [1], in experiment [2] and in experiment [3] were 0.27%, 31.9% and -41.05%, respectively.

For the compound `NC1(C(=O)O)CC1c1ccc2c(c1)OCO2` (centres undefined), the Inhibition is 1.95% in experiment [1], -1.13% in experiment [2] and -2.53% in experiment [3].

As for `CC(C)(C)OC(=O)Nc1ccc(Cl)cn1`, the Inhibition is 13.6% in experiment [1], -0.26% in experiment [2] and -54% in experiment [3].

With `O=C(N/N=C/c1c[nH]c2ccccc12)c1ccc(Cl)cc1`, the Inhibition in experiment [1] was 14.79%; in experiment [2] it was 0.77%; in experiment [3] it was -0.09%.

`Cc1ccc2nc(Cl)c(/C=N/C(C)(C)C)cc2c1`: the values for the Inhibition in experiment [1], in experiment [2] and in experiment [3] were 7.37%, 7.21% and -0.47%, respectively.

For `COc1ccc(C2C(C#N)=C(N)Oc3c2ccc2ccccc32)cc1` (centres undefined), the Inhibition in experiment [1] is 9.52%; in experiment [2], 1.55%; in experiment [3], -40.73%.

For `O=C(N/N=C/Cc1ccccc1)c1cc2ccccc2[nH]1`, the Inhibition in experiment [1] was 10.16%; in experiment [2] it was -1.49%; in experiment [3], -3.25%.

For `CCOC(=O)c1c(C)[nH]c(=O)c(C#N)c1-c1ccccc1`, the results for the Inhibition in experiment [1], in experiment [2] and in experiment [3] were 10.06%, 2.08% and -38.24%, respectively.

As for `C=C1CN(C)c2c(C#N)c(-c3ccccc3)c(C#N)c(=O)n21`, the Inhibition in experiment [1] is -0.48%; in experiment [2], 3.72%; in experiment [3], -24.16%.

`N#Cc1c(Cl)nc(N2CCCCC2)c(C#N)c1-c1ccccc1`: the Inhibition was -24.06% in experiment [1], 3.22% in experiment [2] and -3.56% in experiment [3].

Regarding `N#Cc1cc(C#N)c(Cl)nc1Cl`, the Inhibition in experiment [1] stood at 2.35%; in experiment [2] it was 33.1%; in experiment [3] it was 24.8%.

As for `CC(=O)Nc1n[nH]c2nc(N)c(C#N)c(-c3ccccc3)c12`, the values for the Inhibition in experiment [1], in experiment [2] and in experiment [3] were 17.23%, 3.09% and -57.93%, respectively.

In the case of `C#CCN(C)Cc1cc2cc(OCCCC3CCN(C(=O)OC(C)(C)C)CC3)ccc2n1C`, the figures for the Inhibition in experiment [1], in experiment [2] and in experiment [3] were -9.9%, 1.82% and -6.45%, respectively.

In the case of `CN1C/C(=C\Cl)n2c1c(C#N)c(-c1ccccc1)c(C#N)c2=O`, the Inhibition in experiment [1] was 4.05%; in experiment [2], 3.56%; in experiment [3], -47.27%.

Regarding `CC1(C)OC(=O)C(=Cc2ccc([N+](=O)[O-])cc2)C(=O)O1`, the results for the Inhibition in experiment [1], in experiment [2] and in experiment [3] were 18.71%, 1.46% and -6.06%, respectively.

As to `CCCCCCC(C)NNC(=O)c1cc2ccccc2[nH]1` (centres undefined), the Inhibition in experiment [1] was -31.72%; in experiment [2], 3.47%; in experiment [3], -2.85%.

As to `C#CCNc1[nH]c2ccc(O)cc2c1C#N`, the Inhibition in experiment [1] is 14.34%; in experiment [2], 1.86%; in experiment [3], -54.9%.

As for `CC1CN(C)c2c(C#N)c(-c3ccccc3)c(C#N)c(=N)n21` (centres undefined), the Inhibition in experiment [1] is 18.9%; in experiment [2] it was 1.63%; in experiment [3], -66.3%.

Consider `CN1C/C(=C\Cl)n2c1c(C#N)cc(C#N)c2=O`, for which the figures for the Inhibition in experiment [1], in experiment [2] and in experiment [3] were 5.49%, 1.11% and -52.5%, respectively.

Consider `COc1ccccc1[C@H]1c2c(ccc3ccccc23)O/C(=N\Br)[C@@]1(Br)C#N`, for which the Inhibition in experiment [1] is 5.34%; in experiment [2], 8.63%; in experiment [3], -5.55%.

Take `COC1(N)Oc2ccc3ccccc3c2C(c2ccccc2)C1(Br)C#N` (centres undefined): the Inhibition is -5.7% in experiment [1], 8.36% in experiment [2] and -6.17% in experiment [3].
